Activity calls are given as the source filed them. Unless noted, no rule for the calls is given here.
Key:
[1] = HepG2 liver cancer cell viability effects, profiling panel, resazurin fluorescence, 24 h, PK04 Diversity Set (AID 1172); conditions: higher = more signal; also: test concentration not given here
[2] = basal S. cerevisiae growth modulation, no modifier, primary screen, OD600, strain BY4716, 24 h, basal condition (AID 1173); conditions: OD600, 24 h, higher = more signal, called active from +8 up or from −8 down
[3] = MM1S myeloma cell viability, profiling panel, resazurin fluorescence, basal, 24 h, PK04 Diversity Set (AID 1174); conditions: higher = more signal, called active from +8 up or from −8 down;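 also: MM1S multiple myeloma cell line; test concentration not given here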
[4] = target: Dihydroorotate dehydrogenase (quinone), mitochondrial (Plasmodium falciparum (isolate 3D7)) (UniProt Q08210); experiment: PfDHODH enzyme inhibitors, primary screen, biochemical, C-terminal His tag, absorbance 600 nm (AID 1175); conditions: DCIP absorbance 600 nm, higher = more signal, called active from +8 up or from −8 down;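 also: recombinant parasite enzyme with a five histidine tag at its C terminus; test concentration not given here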
Dihydroorotate dehydrogenase (quinone), mitochondrial (Plasmodium falciparum (isolate 3D7)), sequence (Q08210 whole entry, looked up): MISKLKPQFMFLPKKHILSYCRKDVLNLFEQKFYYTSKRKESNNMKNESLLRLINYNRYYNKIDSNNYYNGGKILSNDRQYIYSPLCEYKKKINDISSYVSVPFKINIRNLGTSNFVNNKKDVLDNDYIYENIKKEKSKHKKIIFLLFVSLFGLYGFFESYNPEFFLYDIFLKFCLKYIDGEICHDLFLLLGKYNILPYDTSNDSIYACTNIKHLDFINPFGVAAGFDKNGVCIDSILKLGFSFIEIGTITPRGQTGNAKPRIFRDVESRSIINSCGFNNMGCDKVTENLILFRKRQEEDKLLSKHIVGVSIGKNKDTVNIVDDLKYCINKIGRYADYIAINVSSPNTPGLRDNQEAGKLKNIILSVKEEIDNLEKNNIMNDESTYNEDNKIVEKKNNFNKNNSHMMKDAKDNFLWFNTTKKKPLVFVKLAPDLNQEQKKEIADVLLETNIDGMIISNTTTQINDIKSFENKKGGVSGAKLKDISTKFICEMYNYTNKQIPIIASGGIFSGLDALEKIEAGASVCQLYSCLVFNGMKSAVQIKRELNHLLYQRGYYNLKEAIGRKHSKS

[5] = P. aeruginosa biofilm formation inhibitors, primary screen, strain PAO1, LB-PBS medium, absorbance 600 nm (AID 1176); also: test concentration not given here; conditions: P. aeruginosa PAO1 growth/biofilm, A600, 12 h; higher = more signal
[6] = S. cerevisiae RM11-1a growth modifiers, primary screen, strain RM11-1a, OD600, basal, 24 h (AID 1177); conditions: OD600, 24 h, higher = more signal, called active from +8 up or from −8 down;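 also: cultures grown under basal conditions with no added stressor; test concentration not given here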
[7] = E. coli acrAB mutant growth effects, primary screen, E. coli filamentation inducers, strain DRC39, OD650, 24 h (AID 1178); conditions: higher = more signal, called active from +8 up or from −8 down;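 also: growth measured as culture turbidity by optical density at 650 nm; test concentration not given here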
[8] = E. coli acrAB mutant growth effects, primary screen, E. coli filamentation inducers, strain DRC39, OD650, 48 h (AID 1179);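 also: screen aims at cell division blockers that make cells filament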; conditions: E. coli DRC39 delta-acrAB growth, higher = more signal, called active from +8 up or from −8 down
[9] = RPMI8226 myeloma cell viability, profiling panel, resazurin fluorescence, basal, 24 h, PK04 Diversity Set (AID 1180); conditions: higher = more signal;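 also: RPMI8826 multiple myeloma cell line at 5000 cells per well; test concentration not given here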
[10] = target: E3 ubiquitin-protein ligase XIAP (Homo sapiens) (UniProt P98170); experiment: XIAP binders, primary screen, biophysical, small-molecule microarray, fluorescence 635 nm (AID 1181); conditions: small-molecule microarray binding, higher = more signal;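 also: score merges 667 nm emission and signal to noise over triplicate slides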
E3 ubiquitin-protein ligase XIAP (Homo sapiens), sequence (P98170 whole entry, looked up): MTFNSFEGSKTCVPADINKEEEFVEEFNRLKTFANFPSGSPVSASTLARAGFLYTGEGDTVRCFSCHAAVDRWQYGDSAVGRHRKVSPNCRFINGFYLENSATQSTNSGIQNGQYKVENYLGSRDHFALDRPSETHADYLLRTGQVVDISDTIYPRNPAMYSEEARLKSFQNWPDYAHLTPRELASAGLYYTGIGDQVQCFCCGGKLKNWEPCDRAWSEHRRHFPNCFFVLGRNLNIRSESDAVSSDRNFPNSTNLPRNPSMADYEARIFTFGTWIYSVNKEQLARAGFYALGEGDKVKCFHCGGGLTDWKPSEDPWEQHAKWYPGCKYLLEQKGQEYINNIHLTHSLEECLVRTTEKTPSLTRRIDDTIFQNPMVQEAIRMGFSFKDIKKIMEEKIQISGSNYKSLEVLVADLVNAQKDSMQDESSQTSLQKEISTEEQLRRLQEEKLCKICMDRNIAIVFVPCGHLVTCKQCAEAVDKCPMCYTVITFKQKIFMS

| SMILES | z-score [1] | z-score [2] | z-score [3] | composite z-score [4] | z-score [5] | z-score [6] | z-score [7] | z-score [8] | z-score [9] | composite z-score [10] |
| --- | --- | --- | --- | --- | --- | --- | --- | --- | --- | --- |
| CCCCN1CC=CC23O[C@@H]4/C=C\CCCOC(=O)C4[C@H]2C(=O)N(CCCCCCO)[C@@H]3C1=O (stereo not given in full) | 0.646 | -0.556 (inactive) | 1.21 (inactive) | -1.97 (inactive) | 0.454 (inactive) | -0.874 (inactive) | 0.564 (inactive) | 0.924 (inactive) | 0.983 | -0.159 |
| COC(=O)[C@@]1(Cc2ccc(F)cc2)[C@@H]2C(=CC(=O)[C@H]2CC(=O)C(=O)N2CCCC2)CN1C(=O)c1ccccc1 | -1.96 | 0.336 (inactive) | -2.67 (inactive) | -3.95 (inactive) | 2.55 (inactive) | 0.381 (inactive) | 0.132 (inactive) | -0.363 (inactive) | -5.25 | -0.0391 |
| CCOC(=O)C[C@H]1[C@H](OC(=O)c2cc3ccccc3oc2=O)[C@@H](NC(=O)c2ccc(-c3ccccc3)cc2)c2cc(OCCCO)ccc2N1C(=O)Cc1ccc(OC)cc1 | 0.288 | 0.0392 (inactive) | -0.346 (inactive) | -0.487 (inactive) | 0.285 (inactive) | -0.0775 (inactive) | -0.225 (inactive) | -0.618 (inactive) | -0.0232 | -0.338 |
| CN1C(=O)C2C(C1=O)C1C=C(CCCO)C2C(C2CC2)N1C (stereo not given) | -1.15 | 0.275 (inactive) | -0.228 (inactive) | -2.87 (inactive) | -0.214 (inactive) | -0.593 (inactive) | 0.796 (inactive) | 1.44 (inactive) | -0.965 | 0.333 |
| CC1C2C(CCCO)=CC(C3C(=O)N(C(N)=O)C(=O)C23)N1Cc1cccc(OC(F)(F)F)c1 (stereo not given) | 0.0337 | -0.837 (inactive) | -0.402 (inactive) | -0.766 (inactive) | 0.437 (inactive) | -0.369 (inactive) | 0.0299 (inactive) | -0.114 (inactive) | -0.907 | -0.199 |
| CCCCC(=C=CC[C@H](O)c1cccc(OCCO)c1)C[C@H](O)c1cc(Cl)cc(Cl)c1O | 1.89 | -2.65 (inactive) | 0.356 (inactive) | 0.189 (inactive) | 0.318 (inactive) | 0.275 (inactive) | 1.07 (inactive) | 0.923 (inactive) | 0.242 | -0.206 |
| C=C[C@H](OC)[C@@H](O)c1ccc(OC)c(O)c1 | 0.0143 | -0.506 (inactive) | 0.546 (inactive) | 0.255 (inactive) | 0.65 (inactive) | -0.0878 (inactive) | 0.37 (inactive) | 0.905 (inactive) | 0.252 | -0.289 |
| COc1ccc([Si](C)(C)[C@@H]2[C@@H](CC(=O)N3Cc4ccccc4C[C@H]3CO)O[C@]3(C(=O)N(Cc4ccc(I)cc4)c4ccccc43)[C@H]2C)cc1 | 0.454 | -0.0671 (inactive) | -1 (inactive) | 0.312 (inactive) | 0.662 (inactive) | 2.33 (inactive) | 0.101 (inactive) | -0.092 (inactive) | -0.336 | 0.262 |
| [N-]=[N+]=NCc1ccccc1[C@H]1OC(c2ccc(OCCCO)cc2)=N[C@@]1(Cc1ccccc1N=[N+]=[N-])C(N)=O | 0.794 | -2.02 (inactive) | 0.393 (inactive) | -0.0773 (inactive) | -0.0963 (inactive) | 0.77 (inactive) | 0.0162 (inactive) | 0.394 (inactive) | -0.103 | -0.0773 |
| C[C@]1(C(=O)O)c2ccccc2C(=O)N(Cc2cc(C(F)(F)F)cc(C(F)(F)F)c2)[C@H]1c1ccc(CO)cc1 | 0.341 | 0.0491 (inactive) | 0.385 (inactive) | -0.979 (inactive) | -0.0528 (inactive) | -0.161 (inactive) | -0.124 (inactive) | -0.515 (inactive) | 0.306 | -0.173 |
| COC(=O)[C@@]1(Cc2ccc(F)cc2)[C@H]2c3cc(C(=O)N4CCCC4)n(C[C@H](O)CO)c3C[C@H]2CN1C(=O)c1ccccc1 | -0.462 | 0.897 (inactive) | -0.765 (inactive) | -0.323 (inactive) | 0.812 (inactive) | -0.108 (inactive) | -0.645 (inactive) | -0.0414 (inactive) | -0.797 | 0.0811 |
| COC(=O)[C@@]1(Cc2ccccc2)[C@H]2c3cc(C(=O)N(C)C)n(Cc4nc5ccccc5[nH]4)c3C[C@H]2CN1C(=O)c1ccccc1 | 1.17 | -0.541 (inactive) | -0.204 (inactive) | -0.862 (inactive) | 0.92 (inactive) | -0.706 (inactive) | 1.04 (inactive) | 0.0023 (inactive) | -0.139 | 0.0747 |
| COC(=O)[C@@]1(Cc2ccc(F)cc2)[C@H]2c3cc(C(=O)N4CCCC4)n(CCSCCO)c3C[C@H]2CN1C(=O)c1ccccc1 | -0.704 | 1.54 (inactive) | -0.526 (inactive) | 0.289 (inactive) | 0.855 (inactive) | 1.3 (inactive) | -0.405 (inactive) | -0.317 (inactive) | -0.546 | 0.0378 |
| N#Cc1ccc(NN2C(C(O)c3ccc(B(O)O)cc3)C=CC3CN(c4ccccc4)C(=O)C32)cc1 (stereo not given) | -0.595 | -15.4 (active) | -1.25 (inactive) | -0.883 (inactive) | 0.475 (inactive) | 1.56 (inactive) | 0.898 (inactive) | 0.934 (inactive) | -0.662 | -0.0917 |
| O=C1C[C@@](C(=O)NCC(F)(F)F)(c2ccc([N+](=O)[O-])cc2)[C@@H](c2ccc(CO)cc2I)N1CC12CC3CC(CC(C3)C1)C2 | -4.52 | -1.42 (inactive) | -7.22 (inactive) | -1.13 (inactive) | 1.11 (inactive) | -0.355 (inactive) | 0.213 (inactive) | 1.29 (inactive) | -6.47 | -0.0287 |
| COCCOC(=O)N1C(=O)[C@@]2(c3cc(C#CCNC(N)=O)ccc31)[C@H](C(N)=O)[C@H]1C(=O)O[C@H](c3ccccc3)[C@H](c3ccccc3)N1[C@@H]2c1ccc(O)cc1 | 0.296 | -0.156 (inactive) | -0.477 (inactive) | 0.303 (inactive) | 1.01 (inactive) | 0.532 (inactive) | 0.769 (inactive) | 1.33 (inactive) | -0.392 | -0.245 |
| COC(=O)[C@@]1(Cc2ccc(F)cc2)[C@H]2c3cc(C(=O)N(C)C)n(Cc4ccsc4Br)c3C[C@H]2CN1C(=O)c1ccccc1 | -1.05 | 1.08 (inactive) | -1.36 (inactive) | -0.713 (inactive) | 1 (inactive) | 0.47 (inactive) | -1.52 (inactive) | -0.85 (inactive) | -2.7 | 0.447 |
| C=C(COC)/C(=C/C[C@@H](OC(C)=O)c1cccc(OCCO)c1)c1cnc2ccccc2c1 | -0.469 | -7.06 (inactive) | -0.732 (inactive) | -7.29 (inactive) | 0.203 (inactive) | 0.179 (inactive) | -0.672 (inactive) | -0.303 (inactive) | -0.311 | 0.133 |
| COc1ccc(C(=O)Nc2ccc(CN3C(=O)[C@@]4(O[C@@H](CC(=O)N(CCO)Cc5ccccc5)[C@H]([Si](C)(C)c5ccc(OC)cc5)[C@H]4C)c4ccccc43)cc2)cc1 | 1.4 | 0.164 (inactive) | -0.952 (inactive) | -1.53 (inactive) | 0.814 (inactive) | 0.961 (inactive) | 0.7 (inactive) | 0.439 (inactive) | -1.29 | 0.101 |
| COc1cccc(C)c1NC(=O)O[C@H]1[C@H](OC(=O)Nc2ccc3c(c2)OCO3)[C@H](OC(=O)Nc2ccc3c(c2)OCO3)[C@@H](OC)O[C@@H]1CO | -0.73 | 1.27 (inactive) | -0.494 (inactive) | -0.713 (inactive) | 0.606 (inactive) | 1.6 (inactive) | 0.84 (inactive) | -0.0834 (inactive) | -0.708 | 1.64 |
| C[C@@]1([C@@H](NS(=O)(=O)c2cccc3cccnc23)c2ccc(-c3ccccc3)cc2)C[C@H]1C1CCCCC1 | -0.901 | 0.944 (inactive) | -2.58 (inactive) | -0.554 (inactive) | -0.0982 (inactive) | 0.368 (inactive) | -0.893 (inactive) | -0.882 (inactive) | -0.678 | 0.553 |
| C=CCNC(=O)[C@H]1[C@@H]2C(=O)O[C@@H](c3ccccc3)[C@@H](c3ccccc3)N2[C@@H](c2ccc(O)cc2)[C@]12C(=O)Nc1ccccc12 | 0.715 | -0.842 (inactive) | 0.557 (inactive) | 0.776 (inactive) | 1.15 (inactive) | 1.76 (inactive) | 0.691 (inactive) | 0.975 (inactive) | -1.34 | -0.144 |
| CC[C@@H](O[Si](C#C[Si](C(C)C)(C(C)C)C(C)C)(C(C)C)C(C)C)c1cn(Cc2cccc(Cl)c2)nn1 | 0.318 | 1.42 (inactive) | 0.0769 (inactive) | 0.625 (inactive) | 0.313 (inactive) | 1.33 (inactive) | -0.0544 (inactive) | 0.309 (inactive) | 0.961 | 0.0583 |
